The full data set covers some 6,500 targets. This sample favours those with a hit. About 2% of all pairs of compound and target were hits. Values without a mark were called inactive.
Compound: COC(=O)C#Cc1ccccc1 [methyl 3-phenylpropiolate]
Assay: log2 ratio of iodoacetamide-alkyne labeling of the cysteine site, DMSO over compound (competition); higher = stronger covalent engagement of the cysteine by the compound, active = 1 or more
Conditions: 500 µM; treatment time 1 h; system: HEK293T cell lysate
Method in brief: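 HEK293T lysate at 2 mg/mL was treated with vehicle or electrophile (500 µM) for 1 h at ambient temperature, then labelled with iodoacetamide alkyne (1 h), clicked to sCIP-TMT reagents, pooled, digested with trypsin overnight at 37 °C, enriched on streptavidin and eluted with acid. Peptides were analysed by Orbitrap Eclipse LC-MS/MS with FAIMS and quantified in FragPipe, using duplicate channels and three replicates, with cysteines quantified in only one replicate excluded. The log2 competition ratio for each cysteine is the mean control-channel reporter intensity divided by the mean compound-channel reporter intensity.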

Chain of UniProt O43719 (O43719 whole entry, looked up): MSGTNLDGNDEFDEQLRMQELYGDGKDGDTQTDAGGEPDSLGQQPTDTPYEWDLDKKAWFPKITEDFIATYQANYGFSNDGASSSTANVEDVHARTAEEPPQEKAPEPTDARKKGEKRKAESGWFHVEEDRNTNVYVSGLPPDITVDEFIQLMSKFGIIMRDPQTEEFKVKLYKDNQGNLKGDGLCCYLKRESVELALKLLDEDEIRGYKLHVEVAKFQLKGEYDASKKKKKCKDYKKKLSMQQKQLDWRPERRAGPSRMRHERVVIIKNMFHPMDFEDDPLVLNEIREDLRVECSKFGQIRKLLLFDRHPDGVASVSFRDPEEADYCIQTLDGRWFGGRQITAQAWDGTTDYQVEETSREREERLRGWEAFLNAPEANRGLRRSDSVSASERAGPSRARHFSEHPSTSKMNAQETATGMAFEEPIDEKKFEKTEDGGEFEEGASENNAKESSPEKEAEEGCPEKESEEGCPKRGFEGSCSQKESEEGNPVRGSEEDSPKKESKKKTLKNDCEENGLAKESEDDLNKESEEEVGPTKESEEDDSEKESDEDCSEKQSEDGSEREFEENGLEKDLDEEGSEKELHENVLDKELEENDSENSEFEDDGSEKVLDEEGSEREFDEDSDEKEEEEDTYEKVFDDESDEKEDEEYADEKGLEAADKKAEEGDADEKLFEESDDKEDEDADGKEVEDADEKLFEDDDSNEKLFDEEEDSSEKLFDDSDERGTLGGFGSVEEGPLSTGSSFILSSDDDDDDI
Chain of UniProt O15084 (O15084 whole entry): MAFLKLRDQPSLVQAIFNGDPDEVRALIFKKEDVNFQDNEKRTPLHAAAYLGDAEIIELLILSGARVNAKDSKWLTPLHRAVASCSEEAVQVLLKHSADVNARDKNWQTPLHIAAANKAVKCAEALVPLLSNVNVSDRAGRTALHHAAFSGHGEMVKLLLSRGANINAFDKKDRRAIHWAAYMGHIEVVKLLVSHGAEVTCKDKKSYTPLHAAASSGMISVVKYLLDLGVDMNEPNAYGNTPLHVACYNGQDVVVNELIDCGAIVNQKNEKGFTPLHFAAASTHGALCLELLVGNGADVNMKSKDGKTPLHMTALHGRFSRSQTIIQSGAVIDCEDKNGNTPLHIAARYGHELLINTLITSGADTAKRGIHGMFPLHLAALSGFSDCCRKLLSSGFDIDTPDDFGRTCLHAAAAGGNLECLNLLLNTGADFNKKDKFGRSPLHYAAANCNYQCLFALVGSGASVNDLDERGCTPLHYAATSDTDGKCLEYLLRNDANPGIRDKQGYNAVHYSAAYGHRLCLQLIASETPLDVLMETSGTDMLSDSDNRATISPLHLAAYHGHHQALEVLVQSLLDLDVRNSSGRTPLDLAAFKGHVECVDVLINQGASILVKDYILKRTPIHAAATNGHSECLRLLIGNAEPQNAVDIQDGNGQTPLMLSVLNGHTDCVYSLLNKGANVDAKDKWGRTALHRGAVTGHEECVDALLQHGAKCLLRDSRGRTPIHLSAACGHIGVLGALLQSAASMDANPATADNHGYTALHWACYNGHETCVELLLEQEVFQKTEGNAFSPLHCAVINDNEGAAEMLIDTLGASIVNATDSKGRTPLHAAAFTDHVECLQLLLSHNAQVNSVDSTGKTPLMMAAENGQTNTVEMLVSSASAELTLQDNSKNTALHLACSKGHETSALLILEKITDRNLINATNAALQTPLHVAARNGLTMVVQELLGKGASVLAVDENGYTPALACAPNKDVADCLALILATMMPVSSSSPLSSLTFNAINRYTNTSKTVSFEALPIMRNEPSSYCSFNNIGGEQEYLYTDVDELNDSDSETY
Chain of UniProt O75663 (O75663 whole entry, looked up): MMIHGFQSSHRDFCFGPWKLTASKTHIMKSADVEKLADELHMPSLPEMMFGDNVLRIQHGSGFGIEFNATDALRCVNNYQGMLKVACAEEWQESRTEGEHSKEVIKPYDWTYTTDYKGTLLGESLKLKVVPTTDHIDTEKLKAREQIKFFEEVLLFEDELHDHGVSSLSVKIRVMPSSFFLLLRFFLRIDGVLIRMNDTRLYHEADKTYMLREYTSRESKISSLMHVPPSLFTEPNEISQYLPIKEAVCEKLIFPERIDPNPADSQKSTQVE
Chain of UniProt O43583 (O43583 whole entry, looked up): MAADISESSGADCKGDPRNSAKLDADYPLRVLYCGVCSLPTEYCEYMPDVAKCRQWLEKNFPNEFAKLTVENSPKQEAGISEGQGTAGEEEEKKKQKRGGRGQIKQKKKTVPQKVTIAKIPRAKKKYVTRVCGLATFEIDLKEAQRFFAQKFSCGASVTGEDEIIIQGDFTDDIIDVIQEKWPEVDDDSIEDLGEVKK
Chain of UniProt O00571 (O00571 whole entry, looked up): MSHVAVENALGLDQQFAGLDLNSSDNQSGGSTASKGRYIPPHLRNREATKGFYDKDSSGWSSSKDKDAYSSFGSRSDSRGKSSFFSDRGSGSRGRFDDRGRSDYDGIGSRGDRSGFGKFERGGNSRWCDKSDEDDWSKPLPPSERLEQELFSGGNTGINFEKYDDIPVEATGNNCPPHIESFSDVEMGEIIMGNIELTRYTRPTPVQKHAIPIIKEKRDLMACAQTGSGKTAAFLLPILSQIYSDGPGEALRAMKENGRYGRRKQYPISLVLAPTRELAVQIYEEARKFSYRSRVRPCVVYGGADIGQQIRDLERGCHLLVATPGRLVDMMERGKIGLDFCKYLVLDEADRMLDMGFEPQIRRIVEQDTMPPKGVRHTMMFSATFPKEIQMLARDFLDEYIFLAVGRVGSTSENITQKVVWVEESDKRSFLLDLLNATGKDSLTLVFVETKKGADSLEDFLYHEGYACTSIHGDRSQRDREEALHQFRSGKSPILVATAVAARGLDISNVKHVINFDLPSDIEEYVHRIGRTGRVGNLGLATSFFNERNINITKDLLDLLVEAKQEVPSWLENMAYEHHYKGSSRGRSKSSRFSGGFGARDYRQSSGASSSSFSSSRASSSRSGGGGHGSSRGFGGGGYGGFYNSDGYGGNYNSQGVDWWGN
Chain of UniProt O15304 (O15304 whole entry, looked up): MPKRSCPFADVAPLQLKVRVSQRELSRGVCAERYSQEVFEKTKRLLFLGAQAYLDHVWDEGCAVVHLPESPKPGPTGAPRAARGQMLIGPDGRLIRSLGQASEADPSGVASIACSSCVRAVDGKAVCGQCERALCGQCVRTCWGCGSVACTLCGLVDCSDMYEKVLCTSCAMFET
Chain of UniProt A5PLL7 (A5PLL7 whole entry, looked up): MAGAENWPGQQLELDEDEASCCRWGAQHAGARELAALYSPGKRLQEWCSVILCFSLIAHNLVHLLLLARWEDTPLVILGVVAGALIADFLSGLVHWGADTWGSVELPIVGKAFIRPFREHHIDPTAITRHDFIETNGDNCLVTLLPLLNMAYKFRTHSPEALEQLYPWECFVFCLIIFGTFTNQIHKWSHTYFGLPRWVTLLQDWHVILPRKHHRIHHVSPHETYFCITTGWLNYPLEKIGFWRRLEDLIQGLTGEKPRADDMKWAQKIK

First: KATNA1 C491 (UniProt O75449)
Chain of UniProt O75449 (O75449 whole entry, looked up): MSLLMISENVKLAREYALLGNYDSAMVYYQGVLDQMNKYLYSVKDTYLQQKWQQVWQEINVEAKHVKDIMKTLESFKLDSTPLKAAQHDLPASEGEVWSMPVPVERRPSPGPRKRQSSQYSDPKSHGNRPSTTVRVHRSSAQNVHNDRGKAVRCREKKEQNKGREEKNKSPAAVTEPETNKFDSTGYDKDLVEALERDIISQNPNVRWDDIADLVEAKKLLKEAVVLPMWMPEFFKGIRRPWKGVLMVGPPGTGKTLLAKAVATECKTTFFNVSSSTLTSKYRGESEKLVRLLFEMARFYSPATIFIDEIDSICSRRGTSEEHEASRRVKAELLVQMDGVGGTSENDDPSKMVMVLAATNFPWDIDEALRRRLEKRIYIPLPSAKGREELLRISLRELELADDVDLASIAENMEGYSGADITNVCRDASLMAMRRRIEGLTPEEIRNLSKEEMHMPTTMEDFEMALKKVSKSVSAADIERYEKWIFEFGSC
Second: USO1 C303 (UniProt O60763)
Chain of UniProt O60763 (O60763 whole entry, looked up): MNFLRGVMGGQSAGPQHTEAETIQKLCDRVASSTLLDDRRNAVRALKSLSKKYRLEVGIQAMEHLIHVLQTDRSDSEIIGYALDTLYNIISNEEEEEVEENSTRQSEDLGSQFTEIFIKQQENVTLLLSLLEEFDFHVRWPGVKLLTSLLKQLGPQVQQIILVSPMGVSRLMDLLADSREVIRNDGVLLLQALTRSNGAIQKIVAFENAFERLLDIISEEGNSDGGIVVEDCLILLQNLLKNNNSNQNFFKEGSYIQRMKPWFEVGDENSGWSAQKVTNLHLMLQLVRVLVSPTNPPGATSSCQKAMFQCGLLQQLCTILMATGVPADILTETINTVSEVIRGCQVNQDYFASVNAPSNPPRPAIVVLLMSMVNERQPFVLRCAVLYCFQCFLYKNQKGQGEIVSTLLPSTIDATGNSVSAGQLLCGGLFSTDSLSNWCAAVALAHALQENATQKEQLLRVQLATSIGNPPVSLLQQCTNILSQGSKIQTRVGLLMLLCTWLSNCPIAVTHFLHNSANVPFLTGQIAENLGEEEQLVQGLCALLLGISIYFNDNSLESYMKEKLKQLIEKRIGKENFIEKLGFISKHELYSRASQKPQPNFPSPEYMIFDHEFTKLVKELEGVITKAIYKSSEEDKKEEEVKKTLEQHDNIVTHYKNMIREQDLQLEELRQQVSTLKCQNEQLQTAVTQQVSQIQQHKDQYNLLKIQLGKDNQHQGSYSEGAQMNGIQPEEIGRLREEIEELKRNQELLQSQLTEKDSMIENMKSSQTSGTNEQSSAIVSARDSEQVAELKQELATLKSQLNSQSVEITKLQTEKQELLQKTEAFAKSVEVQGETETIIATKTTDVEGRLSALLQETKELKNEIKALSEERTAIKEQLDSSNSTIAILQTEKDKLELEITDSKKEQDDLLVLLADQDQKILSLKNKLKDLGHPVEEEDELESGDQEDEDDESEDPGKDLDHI
The “log2 ratio of iodoacetamide-alkyne labeling” value (“log2 ratio” below) of the first is lower: 0.112 for the first, 0.712 for the second.

Compared with RNMT C73 (UniProt O43148), HEXIM1 C18 (UniProt O94992) is lower in “log2 ratio” value: 0.607 for the first, 0.398 for the second.

ANKRD17 C210 (UniProt O75179) and UniProt O75153_C88 are within 0.2 log units of each other in “log2 ratio” value: 0.398 for the first, 0.201 for the second.

Going from NVL C550 (UniProt O15381) to IGF2BP3 C546 (UniProt O00425), the “log2 ratio” value rises from -0.302 to 0.284.

UniProt O94822_C498 and ARHGEF11 C1500 (UniProt O15085) are within 0.2 log units of each other in “log2 ratio” value: 0.086 for the first, 0.0286 for the second.

APAF1 C115 (UniProt O14727) and NUP155 C704 (UniProt O75694) are within 0.2 log units of each other in “log2 ratio” value: 0.288 for the first, 0.168 for the second.

First: NVL C391 (UniProt O15381)
Second: PPFIA2 C143 (UniProt O75334)
The “log2 ratio” value of the first is higher: 0.0922 for the first, -0.214 for the second.

Compared with DNM1L C361 (UniProt O00429), UniProt O75947_C101 is higher in “log2 ratio” value: 0.736 for the first, 0.98 for the second.

DENR C13 (UniProt O43583) and EPB41L2 C424 (UniProt O43491) are within 0.2 log units of each other in “log2 ratio” value: 0.235 for the first, 0.17 for the second.

HGS C166 (UniProt O14964) and PSMD11 C289 (UniProt O00231) are within 0.2 log units of each other in “log2 ratio” value: 0.319 for the first, 0.253 for the second.

Compared with CD3EAP C107 (UniProt O15446), UniProt O75153_C1196 is lower in “log2 ratio” value: 0.723 for the first, 0.492 for the second.

First: DNM1L C367 (UniProt O00429)
Second: O15320_C147 (UniProt Q96PC5+O15320)
The “log2 ratio” value of the first is higher: 0.986 for the first, -0.197 for the second.

NMT2 C104 (UniProt O60551) and ANKRD28 C701 (UniProt O15084) are within 0.2 log units of each other in “log2 ratio” value: 0.453 for the first, 0.336 for the second.

UniProt O00148_C62 and DDX3X C128 (UniProt O00571) are within 0.2 log units of each other in “log2 ratio” value: 0.591 for the first, 0.406 for the second.

With HTATSF1 C471 (UniProt O43719) the “log2 ratio” value was 1.14 (active).
HEXIM1 C79 (UniProt O94992) was tested, and the “log2 ratio” value was 1.3 (active).
For SIVA1 C6 (UniProt O15304), the “log2 ratio” value was 1.88 (active).
With NKRF C37 (UniProt O15226) the “log2 ratio” value was 1.02 (active).
With POLRMT C119 (UniProt O00411) the “log2 ratio” value was 1.22 (active).
In the case of PHGDH C369 (UniProt O43175), the “log2 ratio” value was 1.78 (active).
In the case of UniProt O15042_C291, the “log2 ratio” value was 1 (active).
With TMEM189 C21 (UniProt A5PLL7) the “log2 ratio” value was 1.52 (active).
For PRKRA C106 (UniProt O75569), the “log2 ratio” value was 1.07 (active).
In the case of TRAFD1 C482 (UniProt O14545), the “log2 ratio” value was 1.55 (active).
TIPRL C87 (UniProt O75663) was tested, and the “log2 ratio” value was 1.32 (active).

Source: the supplement of paper PMC11006884
